# Experimental data published in PubChem BioAssay AID1345083 (National Center for Advancing Translational Sciences (NCATS), 2018).
# About 6,200 (6.6%) of roughly 94,000 compounds were called active. Roughly 31% stayed inconclusive and do not appear here. Calls follow the shape of the dose curve; as a rule, active = well fitted inhibition curve with a large enough effect; inconclusive = small, poorly fitted or top-dose-only effect; inactive = flat fitted curve, though single readings scatter. Many of the other results were omitted from the sample, so actives are more common in it than they were.
# Assay: Cytotoxic Profiling in HEK 293 Cell Line of Diverse Libraries Using Quantitative High-Throughput Screening; also: nearly all actives have a fitted effect of over 60% in size
# Conditions: HEK 293 viability, ATP luminescence (CellTiter-Glo), 48-72 h; series mostly up to 115 µM; activity change, negative = cytotoxicity: at the top concentration
# Outline: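 HEK 293 cells at 250 cells/well were exposed to compounds by pintool transfer for 48 or 72 hr at 37 degree Celsius, 5% CO2. Viability was read as ATP-coupled luminescence with CellTiter-Glo after 10 min at room temperature.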
# % is scaled to controls: 0 for no effect and ±100 for the full control effect; potency is read from the fitted curve at half-maximal effect.
Structure (SMILES),"activity change, negative = cytotoxicity",Potency,outcome
Cc1ccc(C2Cn3cnc(C(=O)N4CCC(C(=O)NCCC(C)C)CC4)c3CO2)cc1 (configuration not stated),–,–,inactive
CN1CCN(C(=O)c2nc3sccn3c2-c2ccc(F)cc2)CC1,-3.39% (inactive),–,–
Cc1noc(C)c1[S+](=O)([O-])N1CCC(C(=O)N2CCC(c3nc4ccncc4[nH]3)C2)CC1 (configuration not stated),-0.958% (inactive),–,–
O=C1Cc2c(-c3ccc(Oc4ccccc4)cc3)n[nH]c2CN1CCc1ccncc1,–,79.4 µM (active),–
COc1cccc(CN2CCC(N3C(=O)c4c(c(C)nn4-c4ccccc4)C3C3CC3)CC2)c1 (configuration not stated),–,35.5 µM (active),–
COc1ccc(CN2CCN3C(=O)N(c4ccccc4)C[C@H]3C2)cn1,-19.4% [at 172 µM] (inactive),–,–
CNC(=O)c1cc(C)nc2onc(C3CCCN3C(=O)Cc3ccc(F)cc3)c12 (configuration not stated),-7.3% (inactive),–,–
COc1ccccc1Nc1cnc2ccc(-c3ccc(OC)c(OC)c3)nn12,–,11.2 µM (active),–
CCN(C1CCOCC1)C1CN(C(=O)C2CCC2)C1,-1.75% (inactive),–,–
COCCC1(NS(C)(=O)=O)CCN(C(=O)c2ccc(C#N)cc2)CC1,1.21% (inactive),–,–
CC(C)NC(=O)NC1CCN(c2ccc3nnc(-c4ccccc4)n3n2)C1 (configuration not stated),-25.3% (inactive),–,–
COc1ccc(N2C(=O)CSC23CCN(C(=O)c2ccc(C)cc2)CC3)cc1,-82.5% (inactive),–,–
CN(C)c1ccc(C(=O)N[C@H]2C[C@H]3C(=O)NC[C@@H](CCC(=O)N4CCc5ccccc54)N3C2)cc1,-18.7% (inactive),–,–
O=C(CCn1cccn1)N[C@@H]1CN(Cc2ccccc2)C[C@H]1CO,-10.6% (inactive),–,–
CN(CCO)CC1(O)CCCN(Cc2ccccc2F)C1=O (configuration not stated),-25.7% (inactive),–,–
O=C(Nc1ccc([C@H]2OCC(=O)N(C3CCOCC3)[C@@H]2CO)cc1)c1ccc(F)c(Cl)c1,-13% (inactive),–,–
COc1ccccc1Nc1ccnc(N2CCC(NC(=O)NC(C)C)CC2)n1,-0.588% (inactive),–,–
COc1ccc(-n2nc(C3CCN(C(=O)c4ccc(C)cc4)CC3)[nH]c2=O)cc1,-22% (inactive),–,–
COc1ccc(-c2noc(-c3nnn4c3COC(c3ccc(OC)cc3)C4)n2)cc1 (configuration not stated),17.9% (inactive),–,–
Cc1cccc(-c2cc(C3CCN(S(=O)(=O)c4cccc(C#N)c4)CC3)[nH]n2)c1,–,25.1 µM (active),–
O=C(C[C@@H]1CCNC[C@@H]1Cc1cc(CSc2ccccc2)on1)NCc1ccc2c(c1)OCO2,–,35.5 µM (active),–

Structure (SMILES),"activity change, negative = cytotoxicity",Potency,outcome
COc1ccc(-c2ccc(C(=O)NCc3ccccc3Cl)cc2)nn1,-9.88% [at 172 µM] (inactive),–,–
O=C(NCCc1nc(-c2ccccc2)cs1)C1NCCc2[nH]cnc21 (configuration not stated),1.73% (inactive),–,–
COc1ccccc1C(=O)N1CCCN(c2nnc3ccccn23)CC1,-2.9% (inactive),–,–
O=C(NCCc1ccccc1)c1nc2sccn2c1-c1ccccc1,-15.6% (inactive),–,–
CN1[C@@H](CCC(=O)NCc2ccccc2)CNC(=O)[C@@H]2[C@H]1CCN2Cc1csnn1,0.839% [at 172 µM] (inactive),–,–
O=C(NC1C[C@H]2CC[C@@H](C1)N2S(=O)(=O)c1ccc2c(c1)OCCO2)c1ccc(F)cc1 (some centres not stated),–,–,inactive
O=C(NC1CCCc2c1[nH]c1ccc(F)cc21)c1ccccn1 (configuration not stated),-59% (inactive),–,–
COCCn1ncc(N2CCCC(CC(=O)Nc3ccc(C)cc3)C2)cc1=O (configuration not stated),12.4% (inactive),–,–
COc1cccc(N2C(=O)NC(=NC3CCCC3)C23CCN(C(=O)c2ccc(C)cc2)C3)c1 (configuration not stated),-2.27% (inactive),–,–
Cc1ccc(Nc2ccnc(N3CCCC3C(=O)N3CCC(Cc4ccccc4)CC3)n2)cc1 (configuration not stated),–,14.1 µM (active),–
O=C(c1ccc(F)cc1)N1CCC2(CC1)CCN(Cc1cccs1)c1ccccc1O2,–,44.7 µM (active),–
O=C(NCc1cccc(F)c1)C1CN(c2ccccc2)C(=O)N1 (configuration not stated),4.55% [at 172 µM] (inactive),–,–
O=C(NC1CCCc2c1[nH]c1c(Cl)cccc21)c1ccco1 (configuration not stated),–,44.7 µM (active),–
CC(=O)N1CCCN(C(=O)c2cnc3c(c2)N(C(=O)Cc2ccc(C(C)C)cc2)CCC3)CC1,-27.9% (inactive),–,–
CN(CC1(C)CCOCC1)S(=O)(=O)C1CC1,–,–,inactive
O=C1Nc2ccc(-c3ccsc3)cc2C(=O)N2CC[C@H](NS(=O)(=O)c3cccs3)[C@@H]12,-3.25% (inactive),–,–
CNC(=O)[C@H]1C[C@H](Oc2cccnc2)CN1C(=O)NCCc1ccccc1,-7.31% (inactive),–,–
Cc1cc(C)n(-c2ccc(NC(=O)CC[C@H]3NC(=O)c4ccccc4NC3=O)cc2)n1,0.189% (inactive),–,–
O=C(c1ccoc1)N1CCOc2ccc(CN3CCc4ccccc4C3)cc2C1,–,39.8 µM (active),–
COc1ccc(CN2CCN(c3nc4ccccc4o3)CC2CCO)cc1C (configuration not stated),–,35.5 µM (active),–
O=C1NCc2ccccc2CC12CCCCN2Cc1cccc(F)c1F (configuration not stated),–,50.1 µM (active),–

Structure (SMILES),"activity change, negative = cytotoxicity",Potency,outcome
Cc1ccc(C(=O)N2CCC(c3nn(-c4ccccc4)c(=O)[nH]3)CC2)cc1,-28.8% (inactive),–,–
O=C(N1CCC(Cc2nc(-c3ccccc3)n[nH]2)C1)C1(c2ccccc2)CC1 (configuration not stated),–,44.7 µM (active),–
CN(C)C(=O)C1=NOC2CN(C(=O)c3ccn(C)n3)CC12 (configuration not stated),–,–,inactive [at 172 µM]
Cc1cccc(N2Cc3c(NCCCOC(C)C)ncnc3N(C)CC2=O)c1,-4.64% (inactive),–,–
CCOc1ccccc1CN1CCCOCCNC(=O)CC1,4.71% (inactive),–,–
O=C(NCC1CCOCC1)Nc1cccc(Cl)c1,10.7% (inactive),–,–
Cc1cccc(-c2cccc(CN3CCC(NC(=O)Nc4ccccc4)CC3)c2)c1,–,22.4 µM (active),–
O=C(NCc1ccncc1)C1CC(=O)N(c2n[nH]c3cccc(F)c23)C1 (configuration not stated),-11% (inactive),–,–
CC(=O)N1CCN(C(=O)C2(Cn3cccn3)CC2)CC(O)C1 (configuration not stated),-1.42% (inactive),–,–
O=C1Nc2ccccc2CC12CCN(CC1CC1)C2 (configuration not stated),-20.7% [at 172 µM] (inactive),–,–
CNC(=O)C(C)(C)N1CCC[C@H]1C(=O)N(C)Cc1ccccc1,-29.2% [at 172 µM] (inactive),–,–
NC(=O)c1cccnc1OC1CCNCC1,5.73% (inactive),–,–
CC1=C[C@@H](CC#N)[C@H](C(C)C)C[C@H]1CC(=O)N1CCN(C)CC1,-28.2% [at 172 µM] (inactive),–,–
O=C1Cc2c(-c3ccc(CO)cc3)n[nH]c2CN1CC1CCOCC1,-27.8% [at 172 µM] (inactive),–,–
CCC(=O)N1CCC(c2nc(C3CCOCC3)no2)C1 (configuration not stated),8.65% (inactive),–,–
COc1ccc(C2(C(=O)N3CCC4(CC3)NCCc3c4[nH]c4ccccc34)CC2)cc1,–,35.5 µM (active),–
COCCNC(=O)[C@H]1C[C@H](Oc2cccnc2)CN1C(=O)NC1CCCCC1,-13.6% (inactive),–,–
COCCNC(=O)C1COC2(CCN(C(=O)c3ccc(F)cc3)CC2)N1C(=O)c1ccccc1C (configuration not stated),-16.6% (inactive),–,–
CN1CCCN(C(=O)c2ccccc2)c2ccccc21,-19.7% (inactive),–,–
O=C1CCCCC(CNC(=O)c2ccncc2)N1 (configuration not stated),3.78% (inactive),–,–
